Growth data for 13 compounds are collected here from PubChem BioAssay (NCI).

The panel holds about 83,000 compounds, 20% with a hit somewhere; the sample as a whole holds those more often.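 Note: values are percent growth. 100 is the growth of untreated cells, values between 100 and 0 indicate rising inhibition; between -100 and 0 indicates cell death.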 The source made the active and inactive calls. Rule for the calls: active = growth percent below 10; inactive = the rest.

The test system of the first experiment is MDA-MB-435 melanoma. In words: NCI-60 one-dose screen, 48 h (100 = growth as untreated, 0 = no growth, -100 = all killed). To be noted: 10 µM unless noted.
On to `O=C1Nc2ccc(F)cc2/C1=C\C(=O)c1ccc(NS(=O)(=O)c2ccccc2)cc1`, for which the growth was 92.5% (inactive).

As to `CCCCCc1ccc(S(=O)(=O)Nc2cc(-c3csc(N)n3)ccc2OC)cc1`, the growth is 107% (inactive).

For `CN1CCN(c2ccc(Nc3nc(NCCNS(=O)(=O)c4ccc5ccccc5c4)c4sccc4n3)cc2)CC1`, the growth was 53.7% (inactive).

Turning to `CCn1c2ccc(/C=N/N(C)S(=O)(=O)CCN(C)C)cc2c2cc(/C=N/N(C)S(=O)(=O)CCN(C)C)ccc21`, the growth is 62% (inactive).

The next experiment concerns SW-620 colon. The experiment is described as above. To be noted: 10 µM unless noted.
Regarding `N#C/C(=C\c1ccc(-c2ccc(Cl)cc2)o1)C(=O)Nc1ncc(Cc2ccc(Br)cc2)s1`, the growth was -40% (active).

With `O=C(COc1ccc(/C=C2\C(=O)Nc3ccc(Cl)cc32)cc1)Nc1ccc(Cl)cc1`, the growth is 45.5% (inactive).

`CC(O)c1cccc(/C(N)=N/C(N)=N/c2nc3ccccc3s2)c1` (stereo not drawn): the growth is 98.2% (inactive).

For the compound `O=C(CN1CCN(c2cc(=O)[nH]c3ccc(F)cc23)CC1)N(c1ccccc1)c1ccccc1`, the growth was 104% (inactive).

For `Cn1c(SCC(=O)c2ccc(Br)cc2)nc2ccccc2c1=O`, the growth is 102% (inactive).

For `NC(N)=NS(=O)(=O)c1ccc(N=Nc2c(N)nn(-c3ccc([N+](=O)[O-])cc3[N+](=O)[O-])c2N)cc1`, the growth is 101% (inactive).

On to `Cc1cc2nc3c4cc(C#N)ccc4n(CCN(C)C)c3nc2cc1C`, for which the growth is -9.39% (active).

For the compound `O=C(CCCCCCN1CC(=O)N2[C@@H](c3cccs3)c3[nH]c4ccccc4c3C[C@H]2C1=O)NO`, the growth is 82.7% (inactive).

Regarding `O=C(CSc1nc2ccccc2c(=O)n1CCc1ccccc1)Nc1ccc(S(=O)(=O)Nc2ccc(Cl)nn2)cc1`, the growth is 91.3% (inactive).
